Data taken from PubChem BioAssay (NCI).
The panel holds about 83,000 compounds, 20% with a hit somewhere; the sample as a whole holds those more often.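 Negative percent growth values reflect cell death: -40 means 40% of the cells present at the start died, and -100 means all died.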 Active and inactive are the calls of the source. Rule for the calls: active = growth percent below 10; inactive = the rest.

How the values were obtained:
Test in all cases: NCI-60 one-dose screen, 48 h (100 = growth as untreated, 0 = no growth, -100 = all killed)
Conditions in all cases: 10 µM unless noted
NCI-H23 lung = system: NCI-H23 lung
NCI-H226 lung = system: NCI-H226 lung
NCI-H322M lung = system: NCI-H322M lung
HOP-62 NSCLC = system: HOP-62 NSCLC
NCI-H460 lung = system: NCI-H460 lung
NCI-H522 lung = system: NCI-H522 lung
A549/ATCC NSCLC = system: A549/ATCC NSCLC
786-0 renal = system: 786-0 renal
COLO 205 colon = system: COLO 205 colon
DU-145 prostate = system: DU-145 prostate
K-562 leukemia = system: K-562 leukemia
MALME-3M melanoma = system: MALME-3M melanoma
MDA-MB-231 breast = system: MDA-MB-231 breast
RXF 393 renal = system: RXF 393 renal
SF-268 CNS = system: SF-268 CNS
SF-539 CNS = system: SF-539 CNS
UACC-257 melanoma = system: UACC-257 melanoma
M14 melanoma = system: M14 melanoma
SF-295 CNS = system: SF-295 CNS
HCT-15 colon = system: HCT-15 colon

Measured: growth

O=C(/C=C/c1ccc(O)c(O)c1)N1CCN(c2ccc(Cl)cc2)CC1
inactive: NCI-H23 lung 62.9% | NCI-H226 lung 63.8% | NCI-H322M lung 85.1% | HOP-62 NSCLC 88.2% | NCI-H460 lung 46.4% | A549/ATCC NSCLC 61.2% | 786-0 renal 73.1% | COLO 205 colon 71.4% | DU-145 prostate 69.4% | K-562 leukemia 61.8% | MALME-3M melanoma 66.2% | MDA-MB-231 breast 59.2% | RXF 393 renal 58% | SF-268 CNS 57% | SF-539 CNS 66.4% | UACC-257 melanoma 81.8% | M14 melanoma 67.8%
active: NCI-H522 lung -3.39%

Cc1cc(CC(=O)O)n(C)c1C(=O)c1ccc(Cl)cc1
inactive: NCI-H23 lung 96.3% | NCI-H226 lung 95.2% | NCI-H322M lung 120% | HOP-62 NSCLC 117% | NCI-H460 lung 115% | NCI-H522 lung 101% | A549/ATCC NSCLC 108% | 786-0 renal 103% | COLO 205 colon 114% | DU-145 prostate 125% | K-562 leukemia 103% | MALME-3M melanoma 102% | MDA-MB-231 breast 109% | RXF 393 renal 117% | SF-268 CNS 114% | SF-295 CNS 93.1% | UACC-257 melanoma 104% | M14 melanoma 106% | HCT-15 colon 103%

CC1=CC(=O)C(C(C)=Nc2ccccc2Cl)C(=O)O1 (stereo not drawn)
inactive: NCI-H23 lung 142% | NCI-H226 lung 104% | NCI-H322M lung 121% | HOP-62 NSCLC 109% | NCI-H460 lung 109% | NCI-H522 lung 121% | A549/ATCC NSCLC 116% | 786-0 renal 114% | COLO 205 colon 129% | DU-145 prostate 110% | K-562 leukemia 105% | MALME-3M melanoma 123% | MDA-MB-231 breast 105% | SF-268 CNS 101% | SF-295 CNS 121% | SF-539 CNS 101% | M14 melanoma 107% | HCT-15 colon 105%
active: UACC-257 melanoma -17.3%

c1cnc2ccc3ncccc3c2c1
inactive: NCI-H23 lung 118% | NCI-H226 lung 105% | NCI-H322M lung 117% | HOP-62 NSCLC 82.6% | NCI-H460 lung 105% | NCI-H522 lung 84.6% | A549/ATCC NSCLC 90.2% | 786-0 renal 103% | COLO 205 colon 109% | DU-145 prostate 117% | K-562 leukemia 106% | MALME-3M melanoma 146% | MDA-MB-231 breast 114% | SF-268 CNS 107% | SF-295 CNS 113% | SF-539 CNS 104% | UACC-257 melanoma 83.5% | M14 melanoma 99.8% | HCT-15 colon 108%

CCOc1nc(-c2ccccc2)cc2c(O)c(C(=O)n3nc(C)cc3C)[nH]c(=O)c12
inactive: NCI-H23 lung 97.6% | NCI-H226 lung 91.8% | NCI-H322M lung 103% | HOP-62 NSCLC 105% | NCI-H460 lung 107% | NCI-H522 lung 104% | A549/ATCC NSCLC 102% | 786-0 renal 100% | COLO 205 colon 108% | DU-145 prostate 111% | K-562 leukemia 86.7% | MALME-3M melanoma 102% | MDA-MB-231 breast 112% | SF-268 CNS 99% | SF-295 CNS 101% | SF-539 CNS 101% | UACC-257 melanoma 112% | M14 melanoma 102% | HCT-15 colon 100%

CCN1C(=O)c2ccc3c4c(ccc(c24)C1=O)C(=O)N(CCCNCc1ccccc1OC)C3=O
active: NCI-H23 lung -42.7% | NCI-H226 lung -36.6% | NCI-H322M lung -31.6% | HOP-62 NSCLC -36.8% | NCI-H460 lung -57.8% | NCI-H522 lung -87.1% | A549/ATCC NSCLC -58.1% | 786-0 renal -51.5% | COLO 205 colon -81.5% | DU-145 prostate -87.4% | K-562 leukemia -36% | MALME-3M melanoma -87.6% | MDA-MB-231 breast 2.92% | SF-268 CNS -15.5% | SF-295 CNS -69.8% | SF-539 CNS -96.4% | UACC-257 melanoma -88.6% | M14 melanoma -92.8% | HCT-15 colon -78.3%

Nc1nonc1-c1nc2ccccc2n1CC(=O)Nc1ccc2c(c1)COC2=O
inactive: NCI-H23 lung 86.3% | NCI-H226 lung 87.7% | NCI-H322M lung 107% | HOP-62 NSCLC 83.8% | NCI-H460 lung 95.7% | NCI-H522 lung 61.6% | A549/ATCC NSCLC 88.8% | 786-0 renal 93% | COLO 205 colon 98.4% | DU-145 prostate 108% | K-562 leukemia 38.9% | MALME-3M melanoma 79.4% | MDA-MB-231 breast 82.1% | RXF 393 renal 93.7% | SF-268 CNS 90.3% | SF-539 CNS 86.5% | UACC-257 melanoma 90.1% | M14 melanoma 72.9% | HCT-15 colon 70.5%

CSc1ncc2ncn(C3OC(CO)C(O)C3O)c2n1 (stereo not drawn)
inactive: NCI-H23 lung 137% | NCI-H226 lung 102% | NCI-H322M lung 124% | HOP-62 NSCLC 119% | NCI-H460 lung 120% | NCI-H522 lung 119% | A549/ATCC NSCLC 108% | 786-0 renal 110% | COLO 205 colon 142% | DU-145 prostate 115% | K-562 leukemia 104% | MALME-3M melanoma 126% | MDA-MB-231 breast 108% | SF-268 CNS 103% | SF-295 CNS 107% | SF-539 CNS 114% | UACC-257 melanoma 126% | M14 melanoma 107%

CSc1nnc(C2=CC(=O)c3ccccc3C2=O)n1-c1ccccc1
inactive: NCI-H23 lung 83.9% | NCI-H226 lung 85.5% | NCI-H322M lung 91.1% | HOP-62 NSCLC 100% | NCI-H460 lung 83.6% | NCI-H522 lung 64.5% | A549/ATCC NSCLC 76.3% | 786-0 renal 95.2% | COLO 205 colon 110% | DU-145 prostate 104% | MALME-3M melanoma 84.9% | MDA-MB-231 breast 93.2% | SF-268 CNS 92% | SF-295 CNS 85.8% | SF-539 CNS 98.1% | UACC-257 melanoma 86.7% | M14 melanoma 92% | HCT-15 colon 95.3%
active: K-562 leukemia -0.209%

Nc1nc(N)c([N+](=O)[O-])c(=O)[nH]1
inactive: NCI-H23 lung 97.8% | NCI-H226 lung 102% | NCI-H322M lung 104% | HOP-62 NSCLC 84.7% | NCI-H460 lung 106% | NCI-H522 lung 103% | A549/ATCC NSCLC 97.8% | 786-0 renal 110% | COLO 205 colon 109% | DU-145 prostate 113% | K-562 leukemia 108% | MALME-3M melanoma 118% | MDA-MB-231 breast 115% | RXF 393 renal 114% | SF-268 CNS 115% | SF-539 CNS 106% | UACC-257 melanoma 103% | M14 melanoma 106% | HCT-15 colon 104%

CC(O)c1nc2c(c(=O)n(C)c(=O)n2C)n1C (stereo not drawn)
inactive: NCI-H23 lung 114% | NCI-H226 lung 104% | NCI-H322M lung 98.5% | HOP-62 NSCLC 85.5% | NCI-H460 lung 107% | NCI-H522 lung 90% | A549/ATCC NSCLC 91.2% | 786-0 renal 105% | COLO 205 colon 108% | DU-145 prostate 122% | K-562 leukemia 116% | MALME-3M melanoma 121% | MDA-MB-231 breast 117% | SF-268 CNS 107% | SF-295 CNS 108% | SF-539 CNS 102% | UACC-257 melanoma 106% | M14 melanoma 95.6% | HCT-15 colon 104%

Cc1cc(O)c2c(c1)C[C@H]1[C@@H]3CC[C@H]4CC(=O)CC[C@]4(C)[C@H]3CC(=O)[C@]21C
inactive: NCI-H23 lung 77.3% | NCI-H226 lung 94.6% | NCI-H322M lung 104% | HOP-62 NSCLC 123% | NCI-H460 lung 99.2% | NCI-H522 lung 73.9% | A549/ATCC NSCLC 77% | 786-0 renal 87.8% | COLO 205 colon 104% | DU-145 prostate 85.2% | K-562 leukemia 53.3% | MALME-3M melanoma 92.8% | MDA-MB-231 breast 86% | RXF 393 renal 94.1% | SF-268 CNS 87.6% | SF-539 CNS 73.3% | UACC-257 melanoma 100% | M14 melanoma 80.9% | HCT-15 colon 45.3%

Nc1ccc(C2=NN(c3ccccc3)C(c3ccc(Cl)cc3)C2)cc1 (stereo not drawn)
inactive: NCI-H23 lung 92.8% | NCI-H226 lung 90.9% | NCI-H322M lung 88.2% | HOP-62 NSCLC 87.2% | NCI-H460 lung 99.4% | NCI-H522 lung 22.7% | A549/ATCC NSCLC 83.1% | 786-0 renal 78.4% | COLO 205 colon 101% | DU-145 prostate 81.7% | K-562 leukemia 17.5% | MALME-3M melanoma 105% | MDA-MB-231 breast 88.5% | SF-268 CNS 82.5% | SF-295 CNS 86.6% | SF-539 CNS 81.2% | UACC-257 melanoma 82.1% | M14 melanoma 72.7% | HCT-15 colon 48.7%

COc1ccc(/C(=C2\O[C@@H]([C@H](O)CO)[C@H]3OC(C)(C)O[C@@H]23)c2cc(OC)c(OC)c(OC)c2)cc1O
inactive: NCI-H23 lung 89.8% | NCI-H226 lung 110% | NCI-H322M lung 109% | HOP-62 NSCLC 88.4% | NCI-H460 lung 107% | NCI-H522 lung 57.5% | A549/ATCC NSCLC 89.4% | 786-0 renal 94.3% | COLO 205 colon 126% | DU-145 prostate 87.1% | K-562 leukemia 12.6% | MALME-3M melanoma 75.7% | MDA-MB-231 breast 97% | SF-268 CNS 71.1% | SF-295 CNS 92.5% | SF-539 CNS 68.2% | UACC-257 melanoma 97.9% | M14 melanoma 47.7% | HCT-15 colon 62.2%

COc1ccc2nc3cc(Cl)ccc3c(Nc3cc(C(C)C)c(O)cc3C)c2c1
active: NCI-H522 lung -20.1% | SF-295 CNS 5.22%
inactive: NCI-H23 lung 40.1% | NCI-H226 lung 79.5% | NCI-H322M lung 51.5% | HOP-62 NSCLC 58.2% | NCI-H460 lung 35.3% | A549/ATCC NSCLC 14.5% | 786-0 renal 35.5% | COLO 205 colon 15.7% | DU-145 prostate 52.3% | K-562 leukemia 19.4% | MALME-3M melanoma 39.3% | MDA-MB-231 breast 37.7% | SF-268 CNS 64% | SF-539 CNS 59.5% | UACC-257 melanoma 47% | M14 melanoma 56.2% | HCT-15 colon 10.6%
